# Data published in PubChem BioAssay (EPA / NIEHS).
# Records with an inconclusive call do not appear. Active and inactive are the calls of the source. How the source made its calls, unless noted: active means hit-call score of the fitted dose curve at least 0.9, where 1 is the maximum; inactive means score below 0.9.
# Key:
# [1] = ATG_NFI_CIS: Attagene CIS-FACTORIAL HepG2 Assay for human Nuclear Factor I (NFI) (AID 2282989); conditions: HepG2 cis-regulatory reporter, NFI response element transcription; actives raise or lower the signal
# Procedure, shortened: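 Multiplexed cis-reporter system in human HepG2 cells reports native TF activity as reporter mRNA induction 24 h post-dose. Fragments labelled with 6-FAM, HpaI-digested and resolved by capillary electrophoresis; activity fitted both directions versus DMSO.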
# [2] = biological target: Myc proto-oncogene protein (Homo sapiens) (UniProt P01106); assay: ATG_Myc_CIS: Attagene CIS-FACTORIAL HepG2 Assay for human Myelocytomatosis (Myc) Proto-Oncogene Transcription Factor (AID 2282990); conditions: HepG2, Attagene cis-reporter transcription factor activity; actives raise or lower the signal
# Procedure, shortened: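 HepG2 cells transiently transfected with multiple cis-promoter-driven reporter transcription units, so endogenous TF activity is read. After 24 h compound exposure, reporter mRNA was quantified by RT-PCR, 6-FAM labelling, HpaI digestion and capillary electrophoresis; bidirectional fit versus DMSO.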
# [3] = ATG_NF_kB_CIS: Attagene CIS-FACTORIAL HepG2 Assay for human Nuclear Factor Kappa B (NF-kB) (AID 2282991); conditions: HepG2 Attagene cis-factorial NF-kB reporter mRNA; actives raise or lower the signal
# Procedure, shortened: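 Measures mRNA induction of an NF-kB-responsive cis-element reporter in HepG2 cells transfected with multiple reporter units, sampled 24 h post-dosing; quantified by fluorescence after RT-PCR and capillary electrophoresis, fitted for activation or inhibition against DMSO.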
# [4] = ATG_NRF2_ARE_CIS: Attagene CIS-FACTORIAL HepG2 Assay for human Nuclear Factor Erythroid 2 Related Factor 2 (NFR2) response to Antioxidant Response Elements (ARE) (AID 2282992); conditions: HepG2 Attagene ARE/NRF2 reporter, transcription factor activity; actives raise or lower the signal;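 on AC50: reporter mRNA level measured by RT-PCR and capillary electrophoresis fluorescence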
# Procedure, shortened: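 Multiplexed reporter mRNA profiling in HepG2 after a 24 h chemical exposure. Curves fitted in both directions relative to DMSO negative control.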
# [5] = ATG_Oct_MLP_CIS: Attagene CIS-FACTORIAL HepG2 Assay for human Octamer-Binding Transcription Factor (Oct) (AID 2282993); conditions: HepG2 Attagene cis-factorial Oct reporter, mRNA; actives raise or lower the signal
# Procedure, shortened: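 After 24 h compound exposure, transfected HepG2 cells were lysed for total RNA; reporter-specific cDNA was PCR-amplified, fluorescently labelled and sized by capillary electrophoresis. Bidirectional curve fitting used DMSO as baseline.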
# [6] = biological target: human Peroxisome Proliferator-activated Receptor alpha (PPARa), PPARA (gene 5465) (UniProt Q07869); assay: ATG_PPARa_TRANS: Attagene TRANS-FACTORIAL HepG2 Assay for human Peroxisome Proliferator-activated Receptor alpha (PPARa) (AID 2283001; active means hit-call score of the fitted dose curve at least 0.9, where 1 is the maximum)
# Procedure, shortened: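 HepG2 cells transiently transfected with multiplexed GAL4-UAS reporter units and chimeric NR-Gal4 constructs were dosed for 24 h. Reporter mRNA was measured by RT-PCR with fluorescent labelling and capillary electrophoresis; gain of signal fitted against DMSO.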
# [7] = biological target: Nuclear receptor subfamily 1 group I member 2 (Homo sapiens) (UniProt O75469); assay: ATG_PXR_TRANS: Attagene TRANS-FACTORIAL HepG2 Assay for human Pregnane X Receptor (PXR) (AID 2283008; active means hit-call score of the fitted dose curve at least 0.9, where 1 is the maximum)
# Procedure, shortened: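 Measures mRNA induction of a GAL4-UAS-driven reporter in human HepG2 cells transiently expressing PXR fused to Gal4, following 24 h treatment. DMSO served as negative control and baseline.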
# [8] = biological target: Cellular tumor antigen p53 (Homo sapiens) (UniProt P04637); assay: ATG_p53_CIS: Attagene CIS-FACTORIAL HepG2 Assay for human p53 Transcription Factor (AID 2282994); conditions: HepG2 p53 cis-element reporter, Attagene mRNA; actives raise or lower the signal
# Procedure, shortened: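 Multiplexed reporter mRNA assay in human HepG2 liver cells; cis-regulated units report endogenous factor activity. Values come from bidirectional curve fitting against DMSO negative control after 24 h treatment.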
# [9] = biological target: human Peroxisome Proliferator-activated Receptor delta (PPARd), PPARD (gene 5467) (UniProt Q03181); assay: ATG_PPARd_TRANS: Attagene TRANS-FACTORIAL HepG2 Assay for human Peroxisome Proliferator-activated Receptor delta (PPARd) (AID 2283002; active means hit-call score of the fitted dose curve at least 0.9, where 1 is the maximum)
# Procedure, shortened: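 HepG2 cells transiently transfected with multiplexed GAL4-UAS reporter units and exogenous chimeric NR-Gal4 proteins; 24 h compound exposure. Reporter mRNA measured by RT-PCR, 6-FAM labelling, HpaI digestion and capillary electrophoresis; gain of signal versus DMSO.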
# [10] = biological target: human RAR-related Orphan Receptor beta (RORb), RORB (gene 6096) (UniProt Q92753); assay: ATG_RORb_TRANS: Attagene TRANS-FACTORIAL HepG2 Assay for human RAR-related Orphan Receptor beta (RORb) (AID 2283010; active means hit-call score of the fitted dose curve at least 0.9, where 1 is the maximum)
# Procedure, shortened: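 HepG2 cells were transiently transfected with multiplexed GAL4-UAS reporter units expressing chimeric nuclear receptor–GAL4 proteins, then dosed for 24 h. Reporter mRNA was quantified by RT-PCR with fluorescent labelling and capillary electrophoresis; gain of signal was fitted relative to DMSO.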
# [11] = biological target: Peroxisome proliferator-activated receptor gamma (Homo sapiens) (UniProt P37231); assay: ATG_PPARg_TRANS: Attagene TRANS-FACTORIAL HepG2 Assay for human Peroxisome Proliferator-activated Receptor-gamma (PPARg) (AID 2283007; active means hit-call score of the fitted dose curve at least 0.9, where 1 is the maximum)
# Procedure, shortened: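 Gain-of-signal endpoint relative to DMSO, derived from reporter mRNA levels quantified by RT-PCR and capillary electrophoresis. Cells were HepG2 transiently expressing a chimeric NR-Gal4 construct with GAL4-UAS reporters, exposed to chemicals for 24 h.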
# [12] = biological target: Retinoic acid receptor alpha (Homo sapiens) (UniProt P10276); assay: ATG_RARa_TRANS: Attagene TRANS-FACTORIAL HepG2 Assay for human Retinoic Acid Receptor alpha (RARa) (AID 2283005; active means hit-call score of the fitted dose curve at least 0.9, where 1 is the maximum)
# Procedure, shortened: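 HepG2 cells transiently transfected with multiple reporter units expressing chimeric RARα-GAL4 fusion, with GAL4-UAS-driven reporters. After 24 h compound exposure, reporter mRNA induction quantified by RT-PCR and capillary electrophoresis with fluorescent labeling; gain-of-signal fitted relative to DMSO control.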
# [13] = BSK_3C_TissueFactor: BioMAP Diversity Plus: 3C Assay for Tissue Factor Biomarker Activity (AID 2282997); conditions: BioMAP 3C HUVEC, tissue factor biomarker readout; actives raise or lower the signal
# Procedure, shortened: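 Primary human umbilical vein endothelial cells in the 3C system were exposed to test chemical for 24 h, then Tissue Factor measured by ELISA. Activity was fitted bidirectionally against DMSO as negative control and baseline.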
# [14] = BSK_3C_uPAR: BioMAP Diversity Plus: 3C Assay for Urokinase-type plasminogen activator receptor (uPAR) Biomarker Activity (AID 2282998); conditions: BioMAP 3C HUVEC, uPAR biomarker ELISA; actives raise or lower the signal
# Procedure, shortened: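 Values derive from bidirectional curve fitting relative to DMSO, which served as baseline of activity. uPAR was measured by ELISA in human umbilical vein endothelial primary cultures 24 h after compound addition.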
# [15] = BSK_3C_VCAM1: BioMAP Diversity Plus: 3C Assay for Vascular cell adhesion molecule 1 (VCAM1) Biomarker Activity (AID 2282999); conditions: BioMAP 3C HUVEC, VCAM1 ELISA, cytokine-stimulated; actives raise or lower the signal
# Procedure, shortened: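 Human umbilical vein endothelial cells were dosed with compound for 24 h, after which cell-surface VCAM-1 was quantified by ELISA. Bidirectional curve fitting used DMSO as negative control and activity baseline.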
# [16] = BSK_4H_Eotaxin3: BioMAP Diversity Plus: 4H Assay for Eotaxin 3 Biomarker Activity (AID 2283000); conditions: primary human endothelial cells (HUVEC); actives raise or lower the signal;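 further: CCL26 protein level quantified by ELISA in parallel with SRB cytotoxicity check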
# Procedure, shortened: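 HUVEC, 24 h post-dose, ELISA for Eotaxin-3/CCL26. Gain or loss of signal fitted bidirectionally vs DMSO baseline.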
# [17] = read-out: Intercellular Adhesion Molecule 1 (ICAM1), ICAM1 (gene 3383); assay: BSK_3C_ICAM1: BioMAP Diversity Plus: 3C Assay for Intercellular Adhesion Molecule 1 (ICAM1) Biomarker Activity (AID 2283003); conditions: primary human endothelial cells (HUVEC); actives raise or lower the signal
# Procedure, shortened: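 Primary human umbilical vein endothelial cells in the BioMAP 3C system were exposed to chemicals for 24 h, then ICAM-1 was quantified by ELISA. Activity was fitted bidirectionally against the DMSO negative control baseline.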
# [18] = BSK_3C_Proliferation: Cell Proliferation Assessment in the BioMAP Diversity Plus: 3C Assay (AID 2283006); conditions: primary human endothelial cells (HUVEC)
# Procedure, shortened: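 Human umbilical vein endothelial cells were grown sub-confluent and exposed to chemical for 48 h, then fixed with 10% TCA and stained with 0.1% sulforhodamine B; absorbance at 560 nm gave relative cell number, fitted bidirectionally against DMSO baseline.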
# Sequence of Cellular tumor antigen p53 (Homo sapiens) (P04637 whole entry, looked up): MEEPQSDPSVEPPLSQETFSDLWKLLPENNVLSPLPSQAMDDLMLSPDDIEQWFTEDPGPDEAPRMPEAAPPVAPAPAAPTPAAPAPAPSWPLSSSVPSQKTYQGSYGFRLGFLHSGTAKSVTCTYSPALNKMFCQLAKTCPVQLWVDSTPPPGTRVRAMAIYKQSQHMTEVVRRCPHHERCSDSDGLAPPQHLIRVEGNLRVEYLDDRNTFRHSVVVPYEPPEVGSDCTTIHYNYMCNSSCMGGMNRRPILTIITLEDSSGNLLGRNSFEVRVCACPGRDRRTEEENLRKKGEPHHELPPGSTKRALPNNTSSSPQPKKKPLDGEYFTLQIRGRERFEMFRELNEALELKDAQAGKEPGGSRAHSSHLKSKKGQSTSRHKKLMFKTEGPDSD
# Sequence of Nuclear receptor subfamily 1 group I member 2 (Homo sapiens) (O75469 whole entry, looked up, the tested form may be a part): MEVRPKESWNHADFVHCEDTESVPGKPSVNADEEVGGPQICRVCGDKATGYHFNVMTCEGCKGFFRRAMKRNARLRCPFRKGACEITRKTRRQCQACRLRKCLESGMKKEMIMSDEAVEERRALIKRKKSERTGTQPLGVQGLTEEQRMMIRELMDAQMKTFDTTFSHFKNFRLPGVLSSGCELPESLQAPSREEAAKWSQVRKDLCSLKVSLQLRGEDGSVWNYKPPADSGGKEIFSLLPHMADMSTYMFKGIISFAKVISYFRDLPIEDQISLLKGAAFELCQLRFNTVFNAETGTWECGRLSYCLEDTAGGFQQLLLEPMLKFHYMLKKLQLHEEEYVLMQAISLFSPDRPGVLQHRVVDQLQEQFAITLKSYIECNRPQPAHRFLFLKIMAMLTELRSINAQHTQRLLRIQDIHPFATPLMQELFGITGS
# Sequence of human RAR-related Orphan Receptor beta (RORb), RORB (gene 6096) (Q92753 whole entry, looked up, the tested form may be a part): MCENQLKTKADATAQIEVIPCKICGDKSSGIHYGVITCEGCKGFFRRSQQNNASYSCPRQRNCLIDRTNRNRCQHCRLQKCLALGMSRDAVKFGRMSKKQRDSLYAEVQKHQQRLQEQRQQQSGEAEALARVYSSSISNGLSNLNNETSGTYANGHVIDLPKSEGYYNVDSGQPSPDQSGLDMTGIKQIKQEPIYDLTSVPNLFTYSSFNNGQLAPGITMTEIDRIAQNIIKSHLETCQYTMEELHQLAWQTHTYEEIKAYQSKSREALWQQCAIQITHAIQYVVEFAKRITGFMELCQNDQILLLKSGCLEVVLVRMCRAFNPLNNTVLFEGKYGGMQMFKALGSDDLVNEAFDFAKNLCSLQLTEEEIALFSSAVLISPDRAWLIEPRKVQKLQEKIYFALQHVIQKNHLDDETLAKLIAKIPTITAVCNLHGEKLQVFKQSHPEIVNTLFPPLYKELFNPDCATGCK
# Sequence of human Peroxisome Proliferator-activated Receptor alpha (PPARa), PPARA (gene 5465) (Q07869 whole entry, looked up, the tested form may be a part): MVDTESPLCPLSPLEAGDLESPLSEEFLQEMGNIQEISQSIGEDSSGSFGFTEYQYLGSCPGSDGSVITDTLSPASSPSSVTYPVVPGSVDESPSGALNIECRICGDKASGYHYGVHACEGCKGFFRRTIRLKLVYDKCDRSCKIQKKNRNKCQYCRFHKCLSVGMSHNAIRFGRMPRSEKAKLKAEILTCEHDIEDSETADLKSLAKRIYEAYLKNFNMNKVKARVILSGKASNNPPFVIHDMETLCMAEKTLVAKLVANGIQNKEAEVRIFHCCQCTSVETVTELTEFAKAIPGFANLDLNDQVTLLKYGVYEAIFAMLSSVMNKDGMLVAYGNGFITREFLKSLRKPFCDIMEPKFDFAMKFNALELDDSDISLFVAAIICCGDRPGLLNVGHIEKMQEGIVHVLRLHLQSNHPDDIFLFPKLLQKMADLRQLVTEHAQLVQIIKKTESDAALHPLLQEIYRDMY
# Sequence of Peroxisome proliferator-activated receptor gamma (Homo sapiens) (P37231 whole entry, looked up, the tested form may be a part): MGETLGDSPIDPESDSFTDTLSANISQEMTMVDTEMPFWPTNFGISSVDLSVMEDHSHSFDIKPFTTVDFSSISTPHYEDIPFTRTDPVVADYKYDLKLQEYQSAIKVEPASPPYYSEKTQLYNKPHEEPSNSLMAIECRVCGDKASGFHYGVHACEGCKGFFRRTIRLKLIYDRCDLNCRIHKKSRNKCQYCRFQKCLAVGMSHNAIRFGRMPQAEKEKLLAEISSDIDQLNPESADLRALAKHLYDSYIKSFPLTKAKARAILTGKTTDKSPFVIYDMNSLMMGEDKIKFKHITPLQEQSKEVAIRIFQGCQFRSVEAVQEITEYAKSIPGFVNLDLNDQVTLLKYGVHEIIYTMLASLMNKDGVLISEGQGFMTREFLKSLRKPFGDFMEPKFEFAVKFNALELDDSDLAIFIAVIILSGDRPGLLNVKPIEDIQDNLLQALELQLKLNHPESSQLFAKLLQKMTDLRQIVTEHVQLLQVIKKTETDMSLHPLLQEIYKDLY
# Sequence of Myc proto-oncogene protein (Homo sapiens) (P01106 whole entry, looked up): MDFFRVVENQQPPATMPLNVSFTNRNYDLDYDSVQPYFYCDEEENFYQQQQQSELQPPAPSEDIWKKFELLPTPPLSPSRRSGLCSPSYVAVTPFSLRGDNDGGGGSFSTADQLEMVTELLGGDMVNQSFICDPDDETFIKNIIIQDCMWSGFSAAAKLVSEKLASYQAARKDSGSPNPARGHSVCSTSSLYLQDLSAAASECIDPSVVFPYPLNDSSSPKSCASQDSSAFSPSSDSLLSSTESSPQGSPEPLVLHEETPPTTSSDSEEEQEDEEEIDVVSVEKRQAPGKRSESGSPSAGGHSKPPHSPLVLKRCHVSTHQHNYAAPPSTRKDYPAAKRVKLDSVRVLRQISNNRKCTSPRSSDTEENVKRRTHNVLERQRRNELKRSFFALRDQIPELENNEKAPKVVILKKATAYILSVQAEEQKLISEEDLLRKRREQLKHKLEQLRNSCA
# Sequence of human Peroxisome Proliferator-activated Receptor delta (PPARd), PPARD (gene 5467) (Q03181 whole entry, looked up, the tested form may be a part): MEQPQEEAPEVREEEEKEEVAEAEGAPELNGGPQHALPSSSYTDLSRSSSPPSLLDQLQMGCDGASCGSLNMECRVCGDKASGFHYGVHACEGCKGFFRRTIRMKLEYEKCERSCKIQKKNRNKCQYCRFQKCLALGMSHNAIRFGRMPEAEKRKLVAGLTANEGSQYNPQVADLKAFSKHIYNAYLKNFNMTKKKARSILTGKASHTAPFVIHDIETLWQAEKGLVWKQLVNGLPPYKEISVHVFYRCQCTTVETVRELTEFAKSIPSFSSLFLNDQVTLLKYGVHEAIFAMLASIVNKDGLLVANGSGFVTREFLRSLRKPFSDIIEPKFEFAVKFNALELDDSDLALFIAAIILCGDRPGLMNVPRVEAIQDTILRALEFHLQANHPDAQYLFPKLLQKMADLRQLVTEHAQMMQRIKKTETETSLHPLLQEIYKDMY
# Sequence of Retinoic acid receptor alpha (Homo sapiens) (P10276 whole entry, looked up, the tested form may be a part): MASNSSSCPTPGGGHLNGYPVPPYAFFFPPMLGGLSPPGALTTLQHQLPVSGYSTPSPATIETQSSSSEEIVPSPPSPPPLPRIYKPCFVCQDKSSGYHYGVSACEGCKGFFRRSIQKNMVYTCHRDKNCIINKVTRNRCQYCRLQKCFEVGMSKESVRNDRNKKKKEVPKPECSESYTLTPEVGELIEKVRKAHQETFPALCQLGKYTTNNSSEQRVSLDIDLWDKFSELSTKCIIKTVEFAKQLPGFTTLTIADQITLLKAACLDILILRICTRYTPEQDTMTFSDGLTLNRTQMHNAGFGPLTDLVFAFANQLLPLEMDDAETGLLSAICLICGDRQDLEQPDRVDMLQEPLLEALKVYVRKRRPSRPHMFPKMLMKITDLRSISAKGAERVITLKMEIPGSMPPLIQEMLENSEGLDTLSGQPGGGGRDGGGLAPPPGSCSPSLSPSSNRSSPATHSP
structure (smiles),measurement,setting,value
O=C(COc1ccc(Cl)cc1)N1CCN(Cc2ccc3c(c2)OCO3)CC1,outcome,[1],inactive
same,outcome,[2],inactive
same,outcome,[3],inactive
same,AC50,[4],100 µM (active)
same,outcome,[5],inactive
same,outcome,[6],inactive
same,outcome,[7],inactive
CCCCCCCCCCN,outcome,[1],inactive
same,outcome,[2],inactive
same,outcome,[3],inactive
same,outcome,[4],inactive
same,outcome,[8],inactive
same,outcome,[9],inactive
O=C(O)CCCCCCCCCCC(=O)O,outcome,[1],inactive
same,outcome,[2],inactive
same,outcome,[3],inactive
same,outcome,[4],inactive
same,outcome,[5],inactive
same,outcome,[6],inactive
same,outcome,[10],inactive
C=COCCOCCOCCOC=C,outcome,[1],inactive
same,outcome,[2],inactive
same,outcome,[3],inactive
same,outcome,[4],inactive
same,outcome,[8],inactive
same,outcome,[6],inactive
same,outcome,[9],inactive
same,outcome,[7],inactive
N#Cc1ccccc1,outcome,[1],inactive
same,outcome,[2],inactive
same,outcome,[3],inactive
same,outcome,[4],inactive
same,outcome,[8],inactive
same,outcome,[6],inactive
same,outcome,[9],inactive
same,outcome,[11],inactive
same,outcome,[7],inactive
CC1(C)OC[C@@H]2O[C@@]3(C(=O)O)OC(C)(C)O[C@H]3[C@@H]2O1,outcome,[1],inactive
same,outcome,[2],inactive
same,outcome,[3],inactive
same,outcome,[4],inactive
same,outcome,[5],inactive
same,outcome,[12],inactive
same,outcome,[7],inactive
CC(c1cc2ccccc2s1)N(O)C(N)=O (stereo not given),outcome,[1],inactive
same,outcome,[2],inactive
same,outcome,[3],inactive
same,outcome,[4],inactive
same,outcome,[5],inactive
same,outcome,[9],inactive
same,outcome,[7],inactive
Nc1nc2ccc([N+](=O)[O-])cc2s1,outcome,[1],inactive
same,outcome,[2],inactive
same,outcome,[3],inactive
same,AC50,[4],56.5 µM (active)
same,outcome,[5],inactive
same,outcome,[6],inactive
same,AC50,[11],29.7 µM (active)
same,outcome,[7],inactive
COC(=O)Cc1cccc2ccccc12,outcome,[1],inactive
same,outcome,[2],inactive
same,outcome,[3],inactive
same,outcome,[4],inactive
same,outcome,[8],inactive
same,outcome,[6],inactive
same,outcome,[9],inactive
same,AC50,[11],66.5 µM (active)
same,outcome,[7],inactive
O=Cc1ccc(Cl)c([N+](=O)[O-])c1,AC50,[1],160 µM (active)
same,AC50,[2],100 µM (active)
same,outcome,[3],inactive
same,AC50,[4],179 µM (active)
same,AC50,[8],54.5 µM (active)
same,outcome,[6],inactive
same,outcome,[9],inactive
same,AC50,[11],100 µM (active)
CC1CCC(C(C)(C)O)CC1 (stereo not given),outcome,[1],inactive
same,outcome,[2],inactive
same,outcome,[3],inactive
same,outcome,[4],inactive
same,outcome,[8],inactive
same,outcome,[6],inactive
same,outcome,[7],inactive
same,outcome,[10],inactive
CN(C)c1ccc(O)c2c1C[C@H]1C[C@H]3[C@H](N(C)C)C(=O)C(C(N)=O)=C(O)[C@@]3(O)C(=O)C1=C2O,outcome,[1],inactive
same,outcome,[2],inactive
same,outcome,[3],inactive
same,outcome,[4],inactive
same,outcome,[5],inactive
same,outcome,[9],inactive
same,outcome,[7],inactive
same,outcome,[10],inactive
CCCCN,outcome,[1],inactive
same,outcome,[2],inactive
same,outcome,[3],inactive
same,outcome,[4],inactive
same,outcome,[5],inactive
same,outcome,[8],inactive
same,outcome,[11],inactive
same,outcome,[10],inactive
CC(C)(C#N)c1cc(Cn2cncn2)cc(C(C)(C)C#N)c1,outcome,[1],inactive
same,outcome,[2],inactive
same,outcome,[3],inactive
same,outcome,[4],inactive
same,outcome,[8],inactive
same,outcome,[6],inactive
same,outcome,[11],inactive
same,outcome,[7],inactive
CCCCCCCCCCCCCCCCCC(=O)OCC(CC)CCCC (stereo not given),outcome,[1],inactive
same,outcome,[2],inactive
same,outcome,[3],inactive
same,outcome,[4],inactive
same,outcome,[8],inactive
same,outcome,[13],inactive
same,outcome,[14],inactive
same,outcome,[15],inactive
same,outcome,[16],inactive
same,outcome,[17],inactive
same,outcome,[18],inactive
same,outcome,[10],inactive
